Values joined by “and” are separate entries in the source; they are usually repeats but may differ in a detail not shown here. Identical values can stand only once. The source holds several records for some structures; these can differ, active in one and inactive in another. Active and inactive are the calls of the source. The calls were made as follows: active = hit-call score of the fitted dose curve at least 0.9, where 1 is the maximum; inactive = score below 0.9.

Read-out in assay [1]: Interleukin 17F (IL17F), IL17F (gene 112744)
Nature of the assay: BSK_BT_xIL17F: BioMAP Diversity Plus: BT Assay for Interleukin 17F (IL17F) Biomarker Activity (AID 2284243). The note with it: primary human B cells with PBMC. Put shortly:
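Human PBMC co-cultured with B cells, compound exposure 24 h; secreted IL-17F quantified by Luminex xMAP, referenced to DMSO control. PBMC viability measured in parallel by Alamar Blue reduction.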

Read-out in assay [2]: Actin alpha 1 (ACTA1), ACTA1 (gene 58)
Nature of the assay: BSK_MyoF_ACTA1: BioMAP Diversity Plus: MyoF Assay for Actin alpha 1 (ACTA1) Biomarker Activity (AID 2284244). The note with it: primary human lung fibroblasts. Put shortly:
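Cells were exposed to chemical for 24 h before a-SMA levels were quantified by ELISA in human lung fibroblasts. Increases were fitted against DMSO as negative control; parallel SRB staining (0.1% after 10% TCA fixation, 560 nm) assessed cytotoxicity.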

Read-out in assay [3]: Interleukin 2 (IL2), IL2 (gene 3558)
Nature of the assay: BSK_BT_xIL2: BioMAP Diversity Plus: BT Assay for Interleukin 2 (IL2) Biomarker Activity (AID 2284245). Conditions: primary human B cells with PBMC. Summed up:
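The BT system combines human B cells with peripheral blood mononuclear cells. Twenty-four hours after chemical dosing, secreted IL-2 was measured with xMAP bead technology, and responses were analyzed as increases over DMSO controls.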

Read-out in assay [4]: Basic fibroblast growth factor (bFGF), FGF2 (gene 2247)
Nature of the assay: BSK_MyoF_bFGF: BioMAP Diversity Plus: MyoF Assay for Basic fibroblast growth factor (bFGF) Biomarker Activity (AID 2284246). The note with it: primary human lung fibroblasts. Summed up:
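Chemicals are added to human lung fibroblast cultures and incubated 24 h. bFGF is then measured by ELISA, while parallel cultures receive SRB staining for total protein as a cytotoxicity check. Data are fitted upward against DMSO.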

Read-out in assay [5]: Collagen IV, COL4A1 (gene 1282)
Nature of the assay: BSK_MyoF_CollagenIV: BioMAP Diversity Plus: MyoF Assay for Collagen IV Biomarker Activity (AID 2284247). Conditions: primary human lung fibroblasts. Put shortly:
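Human lung fibroblast system, 24 h chemical exposure. Endpoint: Collagen IV by ELISA, upward fit vs DMSO.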

Read-out in assay [6]: Monokine induced gamma interferon (MIG), CXCL9 (gene 4283)
In words: BSK_KF3CT_MIG: BioMAP Diversity Plus: KF3CT Assay for Monokine induced gamma interferon (MIG) Biomarker Activity (AID 2284248). Conditions: primary human keratinocytes with fibroblasts. Put shortly:
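Human keratinocyte–foreskin fibroblast co-culture; MIG measured by ELISA 24 h after chemical dosing, fitted upward versus DMSO. Cytotoxicity was assessed in parallel cultures by SRB total-protein staining read at 560 nm.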

Read-out in assay [7]: Vascular cell adhesion molecule 1 (VCAM1), VCAM1 (gene 7412)
Nature of the assay: BSK_BF4T_VCAM1: BioMAP Diversity Plus: BF4T Assay for Vascular cell adhesion molecule 1 (VCAM1) Biomarker Activity (AID 2284249). Conditions: primary human bronchial epithelial cells with fibroblasts. Put shortly:
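Cell-surface VCAM-1 quantified by ELISA after 24 h chemical exposure of human bronchial epithelial/dermal fibroblast co-cultures, with SRB staining in parallel wells for cytotoxicity; DMSO baseline, positive-direction fitting.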

Read-out in assay [8]: Interferon-inducible T-cell alpha chemoattractant (ITAC), CXCL11 (gene 6373)
In words: BSK_hDFCGF_ITAC: BioMAP Diversity Plus: hDFCGF Assay for Interferon-inducible T-cell alpha chemoattractant (ITAC) Biomarker Activity (AID 2284251). The note with it: primary human foreskin fibroblasts. Summed up: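 I-TAC levels were read by ELISA on human dermal foreskin fibroblast primary cultures 24 h after dosing, analysed against DMSO in the positive direction. Cytotoxicity was assessed alongside by sulforhodamine B total-protein staining.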

Read-out in assay [9]: Plasminogen activator inhibitor-1 (PAI1), SERPINE1 (gene 5054)
Nature of the assay: BSK_KF3CT_PAI1: BioMAP Diversity Plus: KF3CT Assay for Plasminogen activator inhibitor-1 (PAI1) Biomarker Activity (AID 2284252). The note with it: primary human keratinocytes with fibroblasts. Summed up: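 Cells (human keratinocytes co-cultured with foreskin fibroblasts) are exposed to test chemical for 24 h. PAI-1 is then measured by ELISA and analysed for signal gain against DMSO.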

Read-out in assay [10]: Interleukin-8 (IL8), CXCL8 (gene 3576)
Nature of the assay: BSK_KF3CT_IL8: BioMAP Diversity Plus: KF3CT Assay for Interleukin-8 (IL8) Biomarker Activity (AID 2284254). Conditions: primary human keratinocytes with fibroblasts. Summed up: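 Human keratinocyte/foreskin fibroblast co-culture dosed 24 h; IL-8 measured by ELISA relative to DMSO. Parallel cultures stained with SRB for total protein to flag cytotoxicity.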

Read-out in assay [11]: Macrophage Inflammatory Protein-1 Alpha (MIP1a), CCL3 (gene 6348)
Nature of the assay: BSK_IMphg_MIP1a: BioMAP Diversity Plus: IMphg Assay for Macrophage Inflammatory Protein-1 Alpha (MIP1a) Biomarker Activity (AID 2284255). The note with it: primary human endothelial cells with macrophages. Summed up: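 MIP-1a protein levels were quantified by ELISA after 24 h treatment of human endothelial cell–macrophage co-cultures, compared with DMSO. Parallel cultures were fixed with TCA and stained with 0.1% SRB to gauge overt cytotoxicity.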

Read-out in assay [12]: Plasminogen activator inhibitor-1 (PAI1), SERPINE1 (gene 5054)
In words: BSK_MyoF_PAI1: BioMAP Diversity Plus: MyoF Assay for Plasminogen activator inhibitor-1 (PAI1) Biomarker Activity (AID 2284256).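 As to outcome: PAI-1 read 24 h after compound addition.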 The note with it: primary human lung fibroblasts. Summed up:
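Primary human lung fibroblasts treated with chemical for 24 h; PAI-1 levels quantified by ELISA relative to DMSO. Cytotoxicity was assessed in parallel cultures by SRB total-protein staining (0.1% SRB after 10% TCA fixation, 560 nm).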

Read-out in another assay: CD69, CD69 (gene 969)
Nature of the assay: BSK_IMphg_CD69: BioMAP Diversity Plus: IMphg Assay for CD69 Biomarker Activity (AID 2284257). Conditions: primary human endothelial cells with macrophages. Put shortly: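 Readout is ELISA for CD69 in primary human venular endothelial cell/macrophage co-culture, taken at 24 h post-dosing. SRB staining of parallel cultures gauged overt cytotoxicity; signal increase versus DMSO defined activity.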

Read-out in assay [13]: Eotaxin 3, CCL26 (gene 10344)
In words: BSK_BF4T_Eotaxin3: BioMAP Diversity Plus: BF4T Assay for Eotaxin 3 Biomarker Activity (AID 2284258). Conditions: primary human bronchial epithelial cells with fibroblasts. Summed up:
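ELISA measurement of Eotaxin-3 after 24 h chemical exposure in a bronchial epithelial/dermal fibroblast co-culture, with DMSO as baseline. Parallel SRB staining (0.1% SRB after 10% TCA fixation, 560 nm) flagged overt cytotoxicity.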

Read-out in assay [14]: Monocyte Chemoattractant Protein-1 (MCP1), CCL2 (gene 6347)
Nature of the assay: BSK_BF4T_MCP1: BioMAP Diversity Plus: BF4T Assay for Monocyte Chemoattractant Protein-1 (MCP1) Biomarker Activity (AID 2284259). Conditions: primary human bronchial epithelial cells with fibroblasts. Put shortly:
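MCP-1 ELISA readout taken 24 h after dosing in the BF4T system (bronchial epithelial cells plus dermal fibroblasts). Parallel SRB total-protein staining flagged cytotoxicity; DMSO served as baseline, positive fitting direction.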

Read-out in assay [15]: Intercellular Adhesion Molecule 1 (ICAM1), ICAM1 (gene 3383)
Nature of the assay: BSK_BF4T_ICAM1: BioMAP Diversity Plus: BF4T Assay for Intercellular Adhesion Molecule 1 (ICAM1) Biomarker Activity (AID 2284260). Conditions: primary human bronchial epithelial cells with fibroblasts. Summed up: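 ICAM-1 levels measured by ELISA after 24 h chemical treatment of bronchial epithelial cell/dermal fibroblast co-cultures, read against DMSO baseline. Overt cytotoxicity checked in parallel cultures by sulforhodamine B staining.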

Read-out in assay [16]: Interleukin-8 (IL8), CXCL8 (gene 3576)
Nature of the assay: BSK_MyoF_IL8: BioMAP Diversity Plus: MyoF Assay for Interleukin-8 (IL8) Biomarker Activity (AID 2284261). Conditions: primary human lung fibroblasts. Summed up: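 Human lung fibroblast (MyoF system) cultures dosed for 24 h, then IL-8 measured by ELISA. Response taken relative to DMSO; parallel SRB total-protein staining for cytotoxicity.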

Read-out in another assay: CD90, THY1 (gene 7070)
Nature of the assay: BSK_BF4T_CD90: BioMAP Diversity Plus: BF4T Assay for CD90 Biomarker Activity (AID 2284262). The note with it: primary human bronchial epithelial cells with fibroblasts. Summed up: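 CD90 levels by ELISA after 24 h treatment of human bronchial epithelial cell/dermal fibroblast cultures, analysed versus DMSO. Overt cytotoxicity checked in parallel cultures by sulforhodamine B staining.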

Read-out in assay [17]: Monocyte Chemoattractant Protein-1 (MCP1), CCL2 (gene 6347)
Nature of the assay: BSK_IMphg_MCP1: BioMAP Diversity Plus: IMphg Assay for Monocyte Chemoattractant Protein-1 (MCP1) Biomarker Activity (AID 2284253). Conditions: primary human endothelial cells with macrophages. Put shortly: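 ELISA readout of MCP-1 at 24 hours in IMphg co-cultures of venular endothelial cells and macrophages, normalised to DMSO; parallel cultures stained with sulforhodamine B for overt cytotoxicity.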

Turning to `O=C(O)C(F)(F)C(F)(F)C(F)(F)C(F)(F)C(F)(F)C(F)(F)C(F)F`, the result in assay [1], in [2], in assay [3], in assay [4], in assay [5] and in assay [6] was inactive. Also, the result in assay [7], in assay [8], in assay [9], in assay [10], in [11] and in [12] was inactive. Also, the outcome is “inactive” with CD69, CD69 (gene 969); “inactive” in [13]; “inactive” in [14]; “inactive” in assay [15]; “inactive” in [16]; “inactive” with CD90, THY1 (gene 7070). For the same compound, the half-maximal activity concentration (AC50) is 0.232 µM (active) in [2], 577 nM (active) in assay [8] and 17.2 µM (active) in assay [10].
For `CCOC(=O)CC(=O)C(F)(F)C(F)(F)F`, the result in assay [1], in assay [2], in assay [3], in [4], in assay [5] and in assay [6] was inactive. The result in assay [7], in assay [8], in assay [9], in assay [17], in assay [10] and in assay [12] was inactive. Further, the outcome is “inactive” with CD69, CD69 (gene 969); “inactive” in [13]; “inactive” in assay [14]; “inactive” in assay [15]; “inactive” in assay [16]; “inactive” in the assay with CD90, THY1 (gene 7070).
In the case of `CCOC(C=C(C)CCC=C(C)C)OCC`, the result in assay [1], in assay [3], in assay [5] and in assay [16] was inactive. Moreover, the figures for the AC50 in [2], in assay [4] and in assay [12] were 7.77 µM (active), 30.7 µM (active) and 20 µM (active), respectively.
Turning to `O=S(=O)(O)CCC(F)(F)C(F)(F)C(F)(F)C(F)(F)C(F)(F)C(F)(F)C(F)(F)C(F)(F)F`, the result in [1], in assay [2], in [3], in assay [4], in assay [5] and in [6] was inactive. Also, the outcome was “inactive” in assay [7]; “inactive” in assay [8]; “inactive” in assay [9]; “inactive” in [10]; “inactive” in [12]; “inactive” with CD69, CD69 (gene 969). In addition, the outcome is “inactive” in assay [14]; “inactive” in assay [15]; “inactive” in [16]; “inactive” with CD90, THY1 (gene 7070). The concentration at half-maximal activity (AC50) in assay [8] was 30000 nM (active); in [10] it was 30 µM (active); with CD69, CD69 (gene 969) it was 30 µM (active); in [13], 15.1 µM (active) and 8.3 µM (active).
Turning to `CCN(CCO)S(=O)(=O)C(F)(F)C(F)(F)C(F)(F)C(F)(F)C(F)(F)C(F)(F)C(F)(F)C(F)(F)F`, the AC50 was 13 µM (active) and 12.6 µM (active) in assay [1]; 19.5 µM (active) in assay [2]; 26.7 µM (active) and 25.7 µM (active) in assay [3]; 22.7 µM (active) and 31.6 µM (active) in [6]; 34.8 µM (active) and 24.3 µM (active) in assay [8]; 17.7 µM (active) and 8.86 µM (active) in [9]. Besides, the AC50 is 5.61 µM (active) in assay [10]; 55.1 µM (active) in assay [12]; 6.74 µM (active) in the assay with CD69, CD69 (gene 969). The outcome was “inactive” in [2]; “inactive” in [5]; “inactive” in assay [7]; “inactive” in [10]; “inactive” in assay [12]; “inactive” with CD69, CD69 (gene 969). Besides, the outcome was “inactive” in assay [13]; “inactive” in assay [14]; “inactive” in assay [15]; “inactive” in assay [16]; “inactive” with CD90, THY1 (gene 7070).
Turning to `O=C(O)C(F)(F)C(F)(F)C(F)(F)C(=O)O`, the result in assay [1], in assay [2], in [3], in assay [4], in assay [5] and in [6] was inactive. Further, the result in assay [7], in [8], in assay [9], in assay [17], in [10] and in [12] was inactive. Also, the outcome with CD69, CD69 (gene 969) is “inactive”; in assay [13], “inactive”; in [14], “inactive”; in assay [15] it was “inactive”; in assay [16], “inactive”; with CD90, THY1 (gene 7070) it was “inactive”.

What is called AC50 is the concentration at which the activity in the assay is half-maximal.

Values taken from PubChem BioAssay (EPA / NIEHS).
